Compounds without any hit were thinned out: in the full panel of roughly 79,000, 15% have a hit. Active and inactive are the calls of the source. Cut-off read from the data, not from the text of the source: active = growth inhibition above about 70%; inactive = the rest.
Legend:
[1] = NCI Yeast Anticancer Drug Screen. Data for the rad52 strain (AID 147);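 note: 0% = growth of vehicle-treated control cultures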; details: S. cerevisiae rad52 mutant growth inhibition, stronger effect = higher value
Method in brief: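 Vehicle-treated cultures served as the reference for growth inhibition of compound-exposed yeast bearing a DNA repair mutation.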

[2] = NCI Yeast Anticancer Drug Screen. Data for the wt1 strain (AID 149);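 note: 0% = growth of vehicle-treated wt1 cultures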; details: S. cerevisiae wt1 strain (SPY 50644) growth inhibition, stronger effect = higher value
Method in brief: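 Yeast wt1 strain exposed to compounds; growth inhibition measured relative to vehicle-treated controls.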

[3] = NCI Yeast Anticancer Drug Screen. Data for the rad50EPP+ strain (AID 151);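 note: 0% = growth of vehicle-treated control cultures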; details: S. cerevisiae rad50 mutant strain, stronger effect = higher value
Method in brief: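 In this screen, rad50EPP+ yeast were exposed to compounds. Growth inhibition was scored against vehicle-treated controls.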

[4] = NCI Yeast Anticancer Drug Screen. Data for the rad50 strain (AID 155);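 note: 0% = growth of vehicle-only cultures of the same strain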; details: S. cerevisiae rad50 strain growth inhibition, stronger effect = higher value
Method in brief: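 Yeast carrying a defined DNA repair defect were exposed to test compounds, and growth was compared with vehicle-treated controls to give percent inhibition.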

[5] = NCI Yeast Anticancer Drug Screen. Data for the mec2-1 strain (AID 157); details: S. cerevisiae mec2-1 strain, stronger effect = higher value
Method in brief: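 Vehicle-treated cultures served as reference for growth inhibition of compound-exposed mec2-1 yeast.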

[6] = NCI Yeast Anticancer Drug Screen. Data for the sgs1 mgt1 strain (AID 161);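 note: 0% = growth of cultures given vehicle only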; details: S. cerevisiae sgs1 mgt1 strain, stronger effect = higher value
Method in brief: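 Genetically altered yeast, compound exposure, growth inhibition relative to vehicle.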

[7] = NCI Yeast Anticancer Drug Screen. Data for the CLN2oe strain (AID 163);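 note: 0% = growth of vehicle-only control cultures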; details: S. cerevisiae CLN2oe strain, stronger effect = higher value
Method in brief: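 Inhibition relative to vehicle-treated yeast is reported. Cells: strain with genetic alteration in cell-cycle control, grown with compound.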

[8] = NCI Yeast Anticancer Drug Screen. Data for the cln2 rad14 strain (AID 165);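 note: 0% = growth equal to vehicle treated cultures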; details: S. cerevisiae cln2 rad14 strain, stronger effect = higher value
Method in brief: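 Each compound was tested on cln2 rad14 yeast. Inhibition of growth was calculated against vehicle-exposed controls.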

[9] = NCI Yeast Anticancer Drug Screen. Data for the bub3 strain (AID 167); details: S. cerevisiae bub3 mutant strain, stronger effect = higher value
Method in brief: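 Compounds were applied to a genetically altered yeast strain carrying a cell-cycle control defect. Growth inhibition was scored against vehicle-treated controls.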

[10] = NCI Yeast Anticancer Drug Screen. Data for the wt2 strain (AID 169);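 note: 0% = growth of vehicle-treated yeast cultures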; details: S. cerevisiae wt2 strain growth inhibition, stronger effect = higher value
Method in brief: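 Inhibition of yeast growth was determined after compound treatment, normalised to controls receiving only vehicle.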

[11] = NCI Yeast Anticancer Drug Screen. Data for the sgs1 strain (AID 173);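 note: 0% = growth of vehicle-only control cultures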; details: S. cerevisiae sgs1 mutant, stronger effect = higher value
Method in brief: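 Screen format: yeast with repair or checkpoint alterations, compound exposure, growth read relative to vehicle.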

[12] = NCI Yeast Anticancer Drug Screen. Data for the mlh1 rad18 strain (AID 175); details: S. cerevisiae mlh1 rad18 strain growth inhibition, stronger effect = higher value
Method in brief: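 Vehicle-treated cultures served as the reference for growth inhibition in a yeast strain carrying DNA damage repair alterations exposed to each compound.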

[13] = NCI Yeast Anticancer Drug Screen. Data for the mgt1 strain (AID 153); details: S. cerevisiae mgt1 mutant growth inhibition, stronger effect = higher value
Method in brief: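 mgt1 strain exposed; growth vs vehicle control recorded as inhibition.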

[14] = at 5.0 µM (retest, dose inferred, filed as 0.5)
[15] = at 50.0 µM (retest, dose inferred, filed as 5.0)

Measured: growth inhibition

C/C(=N/NC(=S)N1CCCCCC1)c1cccc(/C(C)=N\NC(=S)N2CCCCCC2)n1
inactive: [1]; at 1.2 µM 19% | [1]; at 3.7 µM 25% | [1]; at 11.0 µM 54% | [2]; at 1.2 µM 17% | [2]; at 3.7 µM 34% | [2]; at 11.0 µM 60% | [3]; at 1.2 µM 0% | [3]; at 3.7 µM -1% | [3]; at 11.0 µM -27% | [3]; at 33.0 µM -48% | [3]; at 100.0 µM -39% | [4]; at 1.2 µM 38% | [4]; at 3.7 µM 42% | [4]; [14] 42% | [4]; at 11.0 µM 62% | [5]; at 1.2 µM 22% | [5]; at 3.7 µM 31% | [5]; [14] 31% | [5]; at 11.0 µM 51% | [6]; [14] 43% | [7]; at 1.2 µM -4% | [7]; at 3.7 µM -4% | [7]; at 11.0 µM -6% | [7]; at 33.0 µM -5% | [7]; at 100.0 µM 23% | [8]; [14] 9% | [9]; at 1.2 µM -4% | [9]; at 3.7 µM -3% | [9]; [14] 58% | [9]; at 11.0 µM -4% | [9]; at 33.0 µM 7% | [9]; at 100.0 µM 15% | [10]; at 1.2 µM -1% | [10]; at 3.7 µM -6% | [10]; at 11.0 µM -1% | [10]; at 33.0 µM 8% | [10]; at 100.0 µM 32% | [11]; at 1.2 µM 21% | [11]; at 3.7 µM 15% | [11]; at 11.0 µM 41% | [11]; at 33.0 µM 66% | [12]; [14] 59%
active: [1]; at 33.0 µM 73% | [1]; at 100.0 µM 71% | [2]; at 33.0 µM 82% | [2]; at 100.0 µM 81% | [4]; at 33.0 µM 79% | [4]; [15] 93% | [4]; at 50.0 µM 90.8% | [4]; at 100.0 µM 73% | [5]; at 33.0 µM 81% | [5]; [15] 92% | [5]; at 50.0 µM 91% | [5]; at 100.0 µM 83% | [6]; [15] 93% | [6]; at 50.0 µM 92.8% | [8]; [15] 91% | [8]; at 50.0 µM 93.2% | [9]; [15] 92% | [9]; at 50.0 µM 92% | [11]; at 100.0 µM 73% | [12]; [15] 91% | [12]; at 50.0 µM 90.3%

O=C(NCCCNCCCNC(=O)c1cc(-c2ccccc2)nc2ccccc12)c1cc(-c2ccccc2)nc2ccccc12
inactive: [1]; at 1.2 µM -4% | [1]; at 3.7 µM -2% | [1]; at 11.0 µM -4% | [1]; at 33.0 µM 6% | [1]; at 100.0 µM 11% | [3]; at 1.2 µM -1% | [3]; at 3.7 µM 5% | [3]; at 11.0 µM 14% | [3]; at 33.0 µM 24% | [3]; at 100.0 µM 19% | [13]; at 1.2 µM -2% | [13]; at 3.7 µM -1% | [13]; at 11.0 µM -3% | [13]; at 33.0 µM 20% | [13]; at 100.0 µM 61% | [4]; at 1.2 µM -3% | [4]; at 3.7 µM -2% | [4]; [14] -13% | [4]; at 11.0 µM -4% | [4]; at 33.0 µM 27% | [4]; [15] 54% | [4]; at 50.0 µM 37.3% | [4]; at 100.0 µM 51% | [5]; at 1.2 µM -2% | [5]; at 3.7 µM -4% | [5]; [14] -11% | [5]; at 11.0 µM -5% | [5]; at 33.0 µM 10% | [5]; [15] 19% | [5]; at 50.0 µM 37.7%

— PubChem BioAssay (NCI)
